Screening data (PubChem)
A selection: hits, their analogues and other compounds. The true share with any hit is near 10%.
12-hLO inh = 12-hLO (ALOX12) enzyme inhibition; P18054; 150,000 compounds, 0.12% hits; purified 12-hLO, xylenol orange hydroperoxide absorbance; AID 1452; Potency, µM (top dose mostly 57.1 µM), for the others: top-dose activity change, negative = inhibition, most hits filed as inhibitors; note: potency is the fitted concentration of half-maximal effect; nearly all actives have a fitted effect of over 55% in size
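Hydroperoxide output read as Fe(III)-xylenol orange absorbance, 573-to-405 nm ratio, after 30 min reaction with 40 uM arachidonic acid. Enzyme: 150 nM purified human 12hLO, 15 min compound preincubation; 25 mM Hepes pH 7.0, room temperature.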
PNC inhibitor = perinucleolar compartment assembly inhibition; PC3M PTB-GFP, PNC prevalence imaging, 16 h; active compounds read low; activity change (PNC), negative = inhibition, % at 10 µM; 140,000 compounds, 3.1% hits;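 active = readout at or below -70, meaning at least 70% loss of cells showing the perinucleolar compartment, a nuclear body marking cancer cells; inconclusive = readout between -30 and a set limit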;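 note: plate controls were DMSO wells for no effect and camptothecin positive control wells for full effect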
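PC3M cells stably expressing PTB-GFP, 750–1000 cells/well, treated 16 h at 37 °C with compound (23 nl of library stock), in duplicate. After paraformaldehyde fixation and Hoechst stain, imaged at 20x; PNC prevalence scored by image analysis.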
HPGD inh = HPGD (human) dehydrogenase inhibition | P15428 | 150,000 compounds, 4.3% hits | purified HPGD, NADH fluorescence kinetic, PGE2 substrate | Potency, µM, for inactives: at the highest dose activity change, negative = inhibition, actives largely listed as inhibitors; active = well fitted inhibition curve with a large enough effect, not every such curve was filed as active; inconclusive = small, poorly fitted or top-dose-only effect, or another doubt; inactive = no such curve, though single readings can be large or run the other way; note: potency is the fitted concentration of half-maximal effect
Target sequence (P15428 whole entry, looked up): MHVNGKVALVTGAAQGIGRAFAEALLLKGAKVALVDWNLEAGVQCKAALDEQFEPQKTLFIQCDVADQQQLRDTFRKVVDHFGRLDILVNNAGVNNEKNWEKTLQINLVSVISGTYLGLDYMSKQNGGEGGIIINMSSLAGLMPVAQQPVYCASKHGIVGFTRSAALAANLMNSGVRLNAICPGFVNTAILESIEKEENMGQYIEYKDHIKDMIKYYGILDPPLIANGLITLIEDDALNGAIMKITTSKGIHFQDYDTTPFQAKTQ
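20 nM HPGD preincubated 15 min at room temperature with compound in 50 mM Tris-HCl pH 8, 0.01% Tween 20. Started with 1 mM NAD+ and 30 uM prostaglandin E2; NADH fluorescence (360/450 nm) read 5 times over 30-s intervals, last minus first.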
ALDH1A1 inh = blocks purified human ALDH1A1 activity | 220,000 compounds, 7.3% hits | Purified ALDH1A1, NADH fluorescence, propionaldehyde substrate | P00352 | Potency, µM (series often up to 75.3 µM), for inactives: at the top dose activity, negative = inhibition, most hits filed as inhibitors | AID 1030; active = well fitted inhibition curve with a large enough effect, not every such curve was filed as active; inconclusive = small, poorly fitted or top-dose-only effect, or another doubt; inactive = no such curve, though single readings can be large or run the other way;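 note: potency is the fitted concentration of half-maximal effect; plate controls were no enzyme wells and a reference inhibitor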
aGal spleen mod = alpha-galactosidase A (human) modulation; P06280; Potency, µM (series often up to 80 µM), for inactives: top-dose activity change, negative = inhibition, actives largely listed as inhibitors; 240,000 compounds, 0.008% hits; AID 2107; human spleen homogenate, 4MU-alpha-Gal fluorescence, 40 min;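 note: potency is the fitted concentration of half-maximal effect; 0% = enzyme with vehicle and -100% = no enzyme basal signal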
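qHTS titration in buffer at pH 5.0. Alpha-galactosidase activity in spleen homogenate was measured via 4-methylumbelliferone release from 1 mM fluorogenic substrate after 40 min at 37C and a pH 10 stop. AC50 came from Hill fits of control-normalized data.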
GLA inh pH 4.5 = inhibitors of human alpha-galactosidase A at pH 4.5. 230,000 tested, under 10 active. activity change, negative = inhibition, % at 105 µM. AID 1467. purified enzyme, 4-MU-alpha-Gal fluorescence, pH 4.5;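 note: 0% = full activity with enzyme and -100% = basal without enzyme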
The depositor's hits bear a star; u = inconclusive; x = no result shown; [ ] = another dose, or the depositor's remark. Unless noted, calls come from the whole dose curve; as a rule, active = well fitted curve in the direction sought with a large enough effect; inconclusive = small, poorly fitted or top-dose-only effect, or another doubt; inactive = no such curve, though single readings can be large; an effect the other way counts as inactive or inconclusive. Unless noted, % is set by controls: 0 for no effect and ±100 for the full control effect.

SMILES	12-hLO inh	PNC inhibitor	HPGD inh	ALDH1A1 inh	aGal spleen mod	GLA inh pH 4.5
O=[N+]([O-])c1c(C(Cl)Cl)nn(-c2ccc(Cl)cc2)c1N1CCCCC1	-1.7%	-113.0*	-3.3%	1.8%	-4.4%	-0.6
CC1CN(C(=O)c2cc(S(=O)(=O)N3CCCC3)c(Cl)cc2Cl)CC(C)O1 (configuration not stated)	3.0%	u	-5.6%	-17.9%	4.8%	-8.9
C=CCN1C(=O)/C(=C\C=C2\N(C)c3ccccc3C2(C)C)SC1=S	6.2%	u	-14.2%	-1.6%	5.4%	-2.2
CCCOc1ccccc1C1C(C(=O)OC)=CN(C(C)C)C=C1C(=O)OC	-6.8%	6.4	u	u	u	u
O=C1CSC(=Nc2ccc(Cl)cc2)N1Cc1ccco1	x	x	x	x	-1.0%	-5.7
COC(=O)c1ccc(CSc2nc3ccccc3s2)o1	0.4%	u	-18.2%	-15.0%	0.0%	-4.7
O=C(Nc1c2c(nn1-c1ccc(F)cc1)CS(=O)(=O)C2)C12CC3CC(CC(C3)C1)C2	-1.5%	6.5	-13.2%	3.98µM*	-2.2%	-10.4
NC(CCC(=O)NC(CCSC(CC(=O)O)C(=O)O)C(=O)NCC(=O)O)C(=O)O (configuration not stated)	-1.8%	x	-6.0%	5.3%	-7.6%	8.9
O=C(OCc1nnc(-c2ccccc2)o1)c1cc(F)c(F)cc1Cl	x	x	x	6.1%	-2.5%	-0.4
CCc1nc2sc3c(c2c(=O)n1NC(=O)CCl)CCCC3	1.9%	u	-4.2%	12.6µM*	1.9%	-3.9
CCC(=O)Nc1sc(C(=O)OC)c(C)c1C(=O)OC	-2.2%	u	22.4µM*	u	8.1%	1.3
Cc1cc(C)c(O)c(C2(O)C(=O)c3ccccc3C2=O)c1	x	x	x	u	-8.6%	-1.0
c1ccc(Cc2nnc3sc(-c4ccccn4)nn23)cc1	2.1%	u	u	14.1µM*	-2.1%	2.8
C/C(CCC(C)C)=N\NC(=O)COc1ccccc1-c1ccccc1	x	x	x	7.08µM*	-3.8%	-0.3
COC(=O)c1ccc(NC(=S)NC(=O)c2cc(-c3ccccc3)nc3ccccc23)cc1	u	-14.1	-8.0%	11.2µM*	-5.0%	-11.3
CS(=O)(=O)Nc1cccc(-c2ccc3ncnc(NCc4cccnc4)c3c2)c1	1.8%	x	25.1µM*	6.1%	-8.4%	0.4
Clc1ccc(-c2nnc(CSc3nnc(-c4cccs4)n3Cc3ccccc3)o2)cc1	-2.6%	-10.7	-8.5%	-2.7%	-5.9%	-2.7
O=C(CSc1nnnn1-c1ccccc1)NCc1cccs1	-2.6%	-22.7	2.1%	-12.3%	-11.1%	3.4
COc1ccccc1OCC(=O)NNC(=S)NC(=O)c1ccco1	-5.0%	u	-17.7%	28.2µM*	-6.2%	-3.2
COC(=O)[C@@]1(Cc2ccccc2)[C@H]2c3cc(C(=O)N(C)C)n(Cc4ccccn4)c3C[C@H]2CN1C(=O)c1ccccc1	-2.0%	x	-7.0%	-3.3%	5.2%	-7.0
CCOC(=O)c1ccc(N=c2ssnc2Cl)cc1	x	x	x	2µM*	4.7%	3.9
CC(=O)CC(=O)[C@@]1(O)CC[C@@H]2[C@@H]3C=C(C)C4=CC(=O)CC[C@@H]4[C@H]3CC[C@]21C	-6.5%[25.6 µM]	x	-6.7%	2.6%[20.9 µM]	1.0%[29.1 µM]	-6.8
Cc1ccc(CSCC(=O)Nc2ccc3c(c2)OCO3)cc1	-8.1%	-3.5	-26.4%	7.94µM*	-15.3%	1.5
COc1ccc(C(C)=O)cc1CSc1nnc(C)s1	-0.3%	-3.5	17.8µM*	u	4.6%	-2.1
CC(C)(C)N1C(=O)c2ccc(C(=O)Nc3nccs3)cc2C1=O	-2.8%	33.4	-2.9%	u	7.6%	-7.5
CC(C)OCCCN1CN(S(=O)(=O)c2ccc(Cl)cc2)c2nc3ccccc3nc21	-15.2%	2.9	-9.0%	28.2µM*	u	1.8
CCN(CC)S(=O)(=O)c1ccc(N2CCOCC2)c(NC(=O)Cc2ccccc2)c1	5.2%	75.4	-9.4%	12.6µM*	-2.3%	-5.8
O=C(CNS(=O)(=O)c1ccccc1)NCC(=O)OCc1ccc(Cl)cc1	x	x	x	x	-1.2%	1.9
